This is a sample that favours compounds with a hit; in the whole collection about 19% have one here.
AMA1 RON2 block: qHTS for Inhibitors of AMA1-RON; Towards Development of Antimalarial Drug Lead: Primary Screen | AlphaScreen AMA1-biotinylated RON2 peptide binding | 0.2% of 360,000 active | Potency, µM (top dose mostly 58.2 µM), for the others: top-dose activity change, negative = inhibition, hits mostly inhibitors | Plasmodium falciparum AMA1 (3D7) - RON2 peptide interaction;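 further: potency means the concentration at half of the fitted maximal effect; 0% = vehicle wells and -100% = peptide control; nearly all actives have a fitted effect of over 45% in size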
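AMA1 (3D7) with his tag at 25 nM final met compounds first, then biotinylated RON2 peptide at 25 nM; detection used donor plus acceptor beads, 10 µg/mL apiece, read by AlphaScreen after 30 min at room temperature.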
Pf growth 48h: Primary qHTS for delayed death inhibitors of the malarial parasite plastid, 48 hour incubation; P. falciparum luciferase growth in erythrocytes, 48 h; Potency, µM (titrated, usually from 28.7 µM), for the others: top-dose activity change, negative = inhibition, actives largely listed as inhibitors; 5.9% of 310,000 active; further: potency means the concentration at half of the fitted maximal effect; on the % scale 0 is the no-effect control and ±100 the full control effect
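Luciferase-expressing parasites in RBCs, 2% Hct / 0.1% parasitemia final; RPMI 1640 + 0.5% Albumax; 37 C, 5% CO2, one generation; luminescence read-out, lower signal = inhibition.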
Shiga toxin inh: A qHTS for Small Molecule Inhibitors of Shiga Toxin; Vero cells, Shiga toxin protein synthesis inhibition reporter; inhibition, % at 38.7 µM; AID 2315, 2010; 9.2% of 290,000 active; in the data active means inhibition mostly above about 28%, no sharp cut-off; inactive means mostly below about 43%; further: 0% is about no effect
CHX counter: Cycloheximide Counterscreen for Small Molecule Inhibitors of Shiga Toxin | cell reporter, cycloheximide protein synthesis inhibition counterscreen | max response, % | 12% of 300,000 active | AID 2314, 2010; in the data active means max response mostly above about 13%, no sharp cut-off; inactive means mostly below about 14%; further: read at 38.3 µM for the half of the compounds with a filed dose; 0% is about no effect
SARS PLP yeast: qHTS of Yeast-based Assay for SARS-CoV PLP; S. cerevisiae expressing SARS-CoV PLpro, growth rescue; Potency, µM (series often up to 32.9 µM), inactives show at the top dose activity, positive = growth rescue, most hits filed as activators; 0.19% of 330,000 active; calls by dose curve; further: potency means the concentration at half of the fitted maximal effect; 0% is about no effect; nearly all actives have a fitted effect of over 55% in size
Pf growth 96h: Primary qHTS for delayed death inhibitors of the malarial parasite plastid, 96 hour incubation; P. falciparum luciferase reporter growth, 96 h; Potency, µM (doses to about 28.7 µM), without a hit: at the highest dose activity change, negative = inhibition, usual class: inhibitors; 6.9% of 320,000 active; further: potency means the concentration at half of the fitted maximal effect; on the % scale 0 is the no-effect control and ±100 the full control effect
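96 h incubation, 37 C, 5% CO2, of luciferase-reporter P. falciparum-infected RBCs (2% hematocrit, 0.05% parasitemia final) with test compounds; endpoint luminescence.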
Active calls of the source: *; ? = inconclusive; . = no result given; [ ] = remark or other dose. Unless noted, the call rests on the fitted dose curve; in most records, active means well fitted curve in the direction sought with a large enough effect; inconclusive means small, poorly fitted or top-dose-only effect, or another doubt; inactive means no such curve, though single readings can be large; an effect the other way counts as inactive or inconclusive.

SMILES	AMA1 RON2 block	Pf growth 48h	Shiga toxin inh	CHX counter	SARS PLP yeast	Pf growth 96h
CC(C)C(NC(=O)c1c(F)cccc1F)C(=O)NCCc1ccc(S(N)(=O)=O)cc1 (stereo not drawn)	8.5%	-0.1%	-4.8	-4.7	0.6%	32.7%
O=C(O)C1C2C=CC(O2)C1C(=O)Nc1ccc2c(c1)OCCO2 (stereo not drawn)	.	139.7%	132.2*	74.6*	-11.5%	134.1%
Cn1c(CCNC(=O)c2ccco2)nc2cc(NC(=O)C3CCCCC3)ccc21	-0.3%	23.8%	36.6*	11.9*	37.5%	?
CCC(=O)Nc1ccc(N2CCOCC2)c(S(=O)(=O)Nc2ccc(OC)cc2)c1	-13.6%	6.8%	17.2	3.0	4.7%	-9.4%
CCc1c(C)nc(SCC(=O)Nc2ccc3c(c2)OCCO3)[nH]c1=O	2.7%	3.0%	22.3	9.9	0.2%	78.7%
OC1CCCN(Cc2ccc3c(c2)Cc2ccccc2-3)C1 (stereo not drawn)	-3.1%	31.2%	45.0	16.0*	5.0%	0.0%
CCc1ccc(CN2CCC(Oc3ccc(C(=O)N4CCCC4)cc3)CC2)cc1	-7.3%	9.28µM*	6.4	10.7	7.3%	?
CCc1cc2c(=O)c(-c3nc(C)cs3)c(CCCC(=O)O)oc2cc1O	-0.7%	3.4%	8.3	-5.2	0.4%	9.28µM*
CN(CC(=O)Nc1ccccc1Cl)C(=O)CN1C(=O)C2CCCCC2C1=O (stereo not drawn)	-4.1%	23.2%	.	.	1.2%	18.3%
COc1cc(Cl)c(C)cc1NC(=O)COC(=O)c1cc[n+]([O-])cc1	5.5%	86.5%	-2.5	6.8	-0.6%	9.8%
Cc1cc(C)c(C#N)c(SCc2ccccc2)n1	57.9%	?	-7.5	-0.9	12.1%	21.5%
COc1ccccc1NC(=O)NC(=O)c1ccccc1	1.5%	201.4%	58.9*	22.9*	-2.4%	-8.5%
CCN(Cc1ccc(O)cc1)CC1CCCN(CCc2cccc(F)c2)C1 (stereo not drawn)	6.6%	2.33µM*	.	-2.7	1.3%	11.7µM*
COc1ccccc1/C=C/C=N/NC(=O)c1cnccn1	50.6%	27.1%	63.7*	34.7*	-0.6%	?
COc1ccc(NC(=O)COC(=O)c2ccc(-n3cnnn3)cc2)cc1Cl	-7.3%	0.0%	.	.	2.5%	2.9%
CCCCCCCNC(=O)C1CC(=O)N(C)C(=Nc2ccc(OC)cc2)S1 (stereo not drawn)	-8.5%[2.32 µM]	-9.6%	-2.0	6.8	-17.7%	2.1%
CN(CCCS(=O)(=O)[O-])c1ccc(/C=C/c2ccc3ccccc3[n+]2C)cc1	-1.4%	23.6%	18.8	7.6	-0.7%	?
COc1cccc(Nc2nc(-c3sc(NC(=O)CC(C)C)nc3C)cs2)c1	61.2%	?	15.4	11.9	-1.4%	13.1µM*
COc1ccc(N2CCN(C(=O)c3ccc(CNS(=O)(=O)c4cc(C)ccc4C)cc3)CC2)cc1	-28.2%	-3.9%	5.8	3.3	-0.5%	-1.4%
COc1ccc(CC(=O)NCC2CCCN(Cc3ccc(OC)cc3F)C2)cc1 (stereo not drawn)	0.2%	-1.2%	-8.8	0.1	?	9.28µM*
O=[N+]([O-])c1cccc(/C=N\N2CCN(Cc3ccccc3Cl)CC2)c1	?	-2.8%	20.3	16.1*	21.7%	18.4%
CC(C)C(=O)Nc1cc2c3c(c1)CCN3C(=O)CC2	-3.2%	12.6%	6.9	-3.9	-7.8%	9.9%
O=S(=O)(c1ccc(F)cc1)N1CCN(C(=S)NCCc2ccccc2)CC1	19.6%	1.85µM*	-13.8	-1.4	3.3%	?
O=C(Cc1ccc(NC(=O)C2CCCN(C(=O)C3CC3)C2)cc1)Nc1ccc(C(=O)N2CCOCC2)cc1 (stereo not drawn)	-0.1%	.	.	.	.	.
COc1ccc(NC(=O)c2cc(S(=O)(=O)N3CCc4ccccc43)cn2C)cc1	-10.7%	9.28µM*	28.2*	14.3*	7.0%	-10.3%
CCc1ccc(NC(=O)N(C2CCC(C)CC2)C2CCN(C(C)=O)CC2)cc1 (stereo not drawn)	23.9%	-2.6%	67.5*	30.9*	-8.8%	?
C=C1C(c2ccc(C)cc2)=CCc2cc(C)cc(C)c21	.	.	52.5*	38.9*	.	.
CC(SCc1ccccc1)C(=O)Nc1ccccc1F (stereo not drawn)	-0.9%	32.5%	3.3	14.8	3.5%	0.928µM*
CCNC(=O)c1cc2c(=O)n3cccc(C)c3nc2n(CCc2ccccc2)c1=N	-11.8%	1.65µM*	-17.0	-1.3	0.8%	.
Cc1cc(N2CCCC2)nc(SCC(=O)c2ccccc2)n1	6.8%	42.7%	-20.0	5.8	-13.0%	9.4%

Screens (PubChem)
